This note sets out measurements from PubChem BioAssay.

Dickkopf-related protein 1 (Homo sapiens), sequence (O94907 whole entry, looked up): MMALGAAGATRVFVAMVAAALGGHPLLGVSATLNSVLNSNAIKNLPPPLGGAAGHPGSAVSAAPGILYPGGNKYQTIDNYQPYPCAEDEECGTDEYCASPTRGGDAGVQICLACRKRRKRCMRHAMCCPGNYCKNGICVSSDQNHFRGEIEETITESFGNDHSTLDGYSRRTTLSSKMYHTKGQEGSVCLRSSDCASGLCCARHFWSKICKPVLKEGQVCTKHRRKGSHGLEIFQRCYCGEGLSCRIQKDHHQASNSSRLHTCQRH

For one experiment, the target named is Follistatin-related protein 3 (Homo sapiens) (UniProt O95633). The experiment can be described thus: FSTL3 binders on small-molecule microarrays, primary screen, biochemical, small-molecule microarray, 635 nm fluorescence (AID 1105).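 Note: score merges emission near 667 nm and signal to noise per printed spot across three slides.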 As to conditions: FSTL3 binding, higher = more signal.
Follistatin-related protein 3 (Homo sapiens), sequence (O95633 whole entry, looked up): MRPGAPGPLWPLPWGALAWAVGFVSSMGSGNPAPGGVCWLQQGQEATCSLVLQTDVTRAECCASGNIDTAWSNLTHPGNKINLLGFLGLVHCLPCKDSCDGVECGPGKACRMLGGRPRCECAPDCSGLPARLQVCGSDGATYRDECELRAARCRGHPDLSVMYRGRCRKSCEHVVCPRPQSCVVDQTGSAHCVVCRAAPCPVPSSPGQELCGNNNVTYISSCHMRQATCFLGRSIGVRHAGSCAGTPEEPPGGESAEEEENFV
Consider `COCCOC(=O)N1C(=O)[C@@]2(c3cc(C#CCC(C(=O)OC)C(=O)OC)ccc31)[C@H](C(=O)Nc1nc3ccccc3s1)[C@H]1C(=O)O[C@H](c3ccccc3)[C@H](c3ccccc3)N1[C@@H]2c1ccc(OCCO)cc1`, for which the composite z-score is 1. Still for that read-out and setting: under `CCCCCCc1nc(Cc2cc(OC)c(OC)c(OC)c2)cc2c1[Si](C(C)C)(C(C)C)O[C@H]2c1ccccc1` stands 0.594. Turning to `COC(=O)c1cccc([C@H]2OC(=CC(=O)OC(C)C)C[C@@H](c3cccc(C(=O)OC)c3)O2)c1`, the composite z-score worked out at 1.09.

As for `C=CC[C@]1(C(=O)NCC(O)CO)COC(c2ccc(OCCCO)cc2)=N1` (some centres not stated), the composite z-score is -0.865.

Consider `COC(=O)[C@@]1(Cc2ccccc2)[C@H]2c3cc(C(=O)N(C)C)n(Cc4ccc(C(F)(F)F)nc4)c3C[C@H]2CN1C(=O)c1ccccc1`, for which the composite z-score is 0.885. On the same count and under the same terms, under `CCCNC(=O)[C@@]1(c2ccc([N+](=O)[O-])cc2)CC(=O)N(C(C)C)[C@@H]1c1ccc(CO)cc1` stands -0.546; under `C[C@@H]1NC(=O)C([C@@H](C)OCc2ccccc2)NC(=O)[C@@]23C(=O)N[C@@H](Cc4ccccc4)C2[C@H](C)[C@@]2(C)O[C@H]2C3/C=C/C/C=C\CNC1=O` (some centres not stated), 0.11; under `CCOC(=O)C1=C[C@@H](C(C)(C)C)N(S(=O)(=O)c2ccc(C)cc2)[C@H]1c1ccc(C#N)cc1`, 1.09.

The next experiment has as its target Dickkopf-related protein 1 (Homo sapiens) (UniProt O94907). Nature of the experiment: DKK1 binders on small-molecule microarrays, primary screen, biochemical, small-molecule microarray, 635 nm fluorescence scan (AID 1106).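 Note: score merges emission near 667 nm with signal to noise over three replicate slides.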 The conditions noted are these: DKK1 binding, higher = more signal.
`C=C1C(=O)C=C2CN(C(=O)c3ccccc3)[C@@](Cc3ccc(OC)cc3)(C(=O)OC)[C@@H]12`: the composite z-score was -0.399. Regarding `COC(=O)[C@@]1(Cc2ccc(F)cc2)[C@H]2c3cc(C(=O)N(C)C)n(C)c3C[C@H]2CN1C(=O)c1ccccc1`, the composite z-score was -0.615.

On to `COCCCNC(=O)[C@@]1(CCS(=O)(=O)c2ccccc2)COC(c2ccc(OCCCO)cc2)=N1`, for which the composite z-score was -0.0211. On to `CO[C@H]1O[C@H](CO)[C@@H](OC(=O)Nc2ccc3c(c2)OCO3)[C@H](OC(=O)Nc2ccccc2-c2ccccc2)[C@H]1OC(=O)Nc1ccccc1-c1ccccc1`, for which the composite z-score is -0.0521.

Turning to `NC(=O)N1C(=O)C2C(C1=O)C1C=C(CCCO)C2C(C2CC2)N1Cc1sc2ccccc2c1Cl` (configuration not stated), the composite z-score is 0.158. On the same count and under the same terms, under `C=CC[C@@]1(C(=O)OC)N=C(c2ccc(OCCCO)cc2)O[C@@H]1c1ccccc1N=[N+]=[N-]` stands 0.685; under `C=CCC(OC(C)=O)[C@@H]1[C@@H](N(Cc2ccc(-c3ccccc3)cc2)C(=O)c2cccc3ccccc23)c2cc(OCCCO)ccc2N1C(=O)Cc1ccc(OC)cc1` (some centres not stated), -0.113; under `CCOc1cc(C(O)C2C=CC3C(=O)N(c4ccccc4)C(=O)C3N2Nc2ccccc2F)ccc1O` (configuration not stated), -0.344. Same read-out and setting: the result for `C=CCC(OC(C)=O)[C@@H]1[C@@H](N(Cc2cc3ccccc3o2)C(=O)c2cccc3ccccc23)c2cc(OCCCO)ccc2N1C(=O)c1ccc2ccccc2n1` (some centres not stated) reads 0.121; that for `COc1ccc(C(O)C2C=CC3C(=O)N(C)C(=O)C3N2N(c2ccccc2)c2ccccc2)cc1` (configuration not stated), -0.128; that for `O=C1O[C@@H](c2ccccc2)[C@@H](c2ccccc2)N2[C@@H](c3ccc(OCCO)cc3)[C@]3(C(=O)Nc4ccc(C#CC5(O)CCCCCC5)cc43)[C@@H](C(=O)Nc3nc4ccccc4s3)[C@H]12`, 0.553. The same measure, in the same setting: the result for `COCCOC(=O)N1C(=O)[C@@]2(c3cc(C#CCCO)ccc31)[C@H](C(N)=O)[C@H]1C(=O)O[C@H](c3ccccc3)[C@H](c3ccccc3)N1[C@@H]2c1ccccc1OCCO` reads 0.403; that for `CC1CC/C=C\[C@H]2OC34C=CCN(C(C)(C)C)C(=O)[C@H]3N(CCCO)C(=O)[C@@H]4C2C(=O)O1` (some centres not stated), -0.863; that for `COc1ccc([Si](C)(C)[C@H]2[C@H](CC(=O)N3Cc4ccccc4C[C@H]3CO)O[C@@]3(C(=O)N(C)c4ccccc43)[C@@H]2C)cc1`, 1.53.

In turn, `Cc1ccc(S[C@]2(C(=O)NCCCN(C)C)CC(=O)N(C3Cc4ccccc4C3)[C@@H]2c2ccc(CO)cc2I)cc1` registered a composite z-score of -0.976. Still for that read-out and setting: under `O=C1O[C@H](c2ccccc2)[C@H](c2ccccc2)N2[C@H]1[C@@H](C(=O)N1CCN(c3ncccn3)CC1)[C@]1(C(=O)Nc3ccc(C#CCCO)cc31)[C@H]2c1ccc(O)cc1` stands 0.359; under `[N-]=[N+]=Nc1ccccc1C[C@]1(C(=O)N2CCOCC2)N=C(c2ccc(OCCCO)cc2)O[C@H]1c1ccccc1N=[N+]=[N-]`, 1.42; under `COc1ccc(C(=O)Nc2ccc(CN3C(=O)[C@@]4(O[C@@H](CCn5cc(CCO)nn5)[C@H]([Si](C)(C)c5ccc(OC)cc5)[C@H]4C)c4ccccc43)cc2)cc1`, 1.

Compound `NC(=O)NCC#Cc1ccc2c(c1)[C@]1(C(=O)N2)[C@H](c2ccc(OCCO)cc2)N2[C@H](c3ccccc3)[C@H](c3ccccc3)OC(=O)[C@H]2[C@@H]1C(=O)NC[C@H](O)c1ccccc1` had a composite z-score of -0.229.
